Jurkat NFkB inh = inhibitors of induced NF-kB luciferase reporter, primary screen, TCR NF-kB activation inhibitor project, cell-based, luminescence, uHTS; hit rate 0.53% among 330,000; inhibition, % at 4 µM; Jurkat, PMA/ionomycin-induced NF-kB luciferase reporter; in the data active = inhibition above about 50%
Mdm2-MdmX inh = inhibitors of human Mdm2-MdmX association, primary screen, cell-based, luminescence, split luciferase, SaOS-2, uHTS; AID 485346, 2010; SaOS-2 split-luciferase Mdm2/MdmX complementation; inhibition, % at 8 µM; hit rate 3% among 330,000;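 active = inhibition of at least 50% at 8 µM in the primary screen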
Target sequence (O15151 whole entry, looked up): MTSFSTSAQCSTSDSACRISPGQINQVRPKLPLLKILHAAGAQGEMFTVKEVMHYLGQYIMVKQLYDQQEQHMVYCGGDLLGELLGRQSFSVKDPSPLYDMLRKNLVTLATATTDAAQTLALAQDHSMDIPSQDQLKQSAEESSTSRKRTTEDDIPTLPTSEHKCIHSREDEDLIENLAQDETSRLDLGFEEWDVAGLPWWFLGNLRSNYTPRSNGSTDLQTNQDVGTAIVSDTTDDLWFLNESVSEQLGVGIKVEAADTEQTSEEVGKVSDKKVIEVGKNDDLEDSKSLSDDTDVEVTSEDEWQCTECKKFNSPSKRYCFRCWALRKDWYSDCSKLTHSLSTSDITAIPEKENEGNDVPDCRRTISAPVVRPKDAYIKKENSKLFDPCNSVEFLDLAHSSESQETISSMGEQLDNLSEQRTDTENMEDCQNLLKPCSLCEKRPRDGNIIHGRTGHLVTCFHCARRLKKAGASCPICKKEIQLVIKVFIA
Target sequence (Q00987 whole entry, looked up): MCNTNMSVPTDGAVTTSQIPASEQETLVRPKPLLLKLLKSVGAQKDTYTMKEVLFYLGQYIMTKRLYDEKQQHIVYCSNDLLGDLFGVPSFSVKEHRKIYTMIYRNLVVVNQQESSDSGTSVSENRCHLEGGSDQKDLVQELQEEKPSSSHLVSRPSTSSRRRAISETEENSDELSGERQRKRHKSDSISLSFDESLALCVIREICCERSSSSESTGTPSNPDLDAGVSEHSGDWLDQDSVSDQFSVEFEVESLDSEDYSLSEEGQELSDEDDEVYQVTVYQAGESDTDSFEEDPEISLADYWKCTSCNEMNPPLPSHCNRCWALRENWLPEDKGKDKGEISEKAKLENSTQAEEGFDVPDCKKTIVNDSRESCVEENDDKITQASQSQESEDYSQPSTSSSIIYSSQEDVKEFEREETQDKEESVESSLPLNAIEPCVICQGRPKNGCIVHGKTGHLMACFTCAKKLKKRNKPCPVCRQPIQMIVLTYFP
Shn3 3UTR inh = reduction of Shn3 3'UTR firefly luciferase signal, primary screen, Schnurri-3 inhibitor project, cell-based, Clone20 osteoblasts, set 2; Clone20 osteoblast Shn3 3'UTR firefly luciferase, 24 h; inhibition, % at 12.5 µM; hit rate 0.52% among 360,000;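 active = mean inhibition of at least 75% with every replicate also reaching 75%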;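 also: 0% = median of neutral control wells and 100% = pilot-screen positive control compound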
Gli-Sufu antag = Gli-Sufu pathway antagonists, primary screen, luciferase luminescence, Sufu-KO-LIGHT cells, uHTS; Sufu-KO-LIGHT fibroblasts, Gli luciferase reporter luminescence; inhibition, % at 5 µM; hit rate 0.74% among 340,000; AID 588413, 2011;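 active = inhibition above about 55%, limit read from the data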;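 also: 0% = DMSO-treated cells and 100% = wells with medium but no cells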
697 NFkB inh = inhibitors of PMA/ionomycin-induced NF-kB reporter, 697 cells, primary screen, B-cell NF-kB inhibitor project, cell-based, luminescence, uHTS. 697 B-cell NF-kB luciferase reporter, 16 h. inhibition, % at 4 µM. hit rate 0.33% among 330,000; in the data active = inhibition above about 35%
Mdm2-MdmX conf = Mdm2-MdmX complex disruptors, retested hits, confirmation, luminescence, single concentration; shares compounds with Mdm2-MdmX inh; Mdm2-MdmX binding, luminescent assay; inhibition, % at 8 µM; hit rate 55% among 10,000; AID 489028, 2010; in the data active = inhibition above about 40%
Full FLuc ctr = full-length luciferase signal inhibition, confirmation, counter-screen for Mdm2/MdmX interaction inhibitor project, cell-based, single concentration, SaOS-2. shares compounds with Mdm2-MdmX inh. SaOS-2 full-length luciferase counterscreen, luminescence. inhibition, % at 8 µM. hit rate 77% among 6,200. AID 504607, 2011;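 active = mean inhibition at 8 µM reaching about 37%, which flags the compound as non-specific, limit read from the data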;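 also: p53-null SaOS-2 cells with luciferase driven by a doxycycline-inducible promoter; compound on cells about two nights before reading with doxycycline added after day one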
Active calls of the source: *; x = no result given; ! = not active in a repeat. The list is not random: actives were taken first. Their share in the collection is about 3.8%.

SMILES	Jurkat NFkB inh	Mdm2-MdmX inh	Shn3 3UTR inh	Gli-Sufu antag	697 NFkB inh	Mdm2-MdmX conf	Full FLuc ctr
CCN(CC)S(=O)(=O)c1ccc(C(=O)Nc2nnc(COC)o2)cc1	13.7	-2.7	-5.4	-3.5	1.0	x	x
COc1cc(Cl)c(NC2=CC(=O)C(=O)c3ccccc32)c(OC)c1	32.3	53.0*	19.0	5.8	-35.4	58.9*	49.6*
Nc1nc(-c2cc(O)ccc2[N+](=O)[O-])cc(-c2ccccc2)c1[N+](=O)[O-]	-3.7	64.7*	-14.3	-98.4	-37.4	57.1*	54.0*
Cc1ccsc1/C=C/c1ccc2cccc(O)c2n1	-148.3	-41.9	-31.3	10.6	-144.5	x	x
O=C(/C=C/c1ccccc1[N+](=O)[O-])c1ccccc1Br	-9.5	72.4*	21.6	-11.2	-6.2	5.8	x
CC1CCN(CCNC(=O)c2ccc3c(=O)n(Cc4ccc(Cl)cc4)c(=S)[nH]c3c2)CC1	-2.8	96.6*	-8.3	10.1	-1.5	31.4	x
C=C1CCc2c([nH]c3ccc(OCC(C)C)cc23)C1=O	-14.3	97.9*	81.5	10.2	1.2	31.8	x
Nc1nsc2ccccc12	-0.9	61.2*	-4.1	15.3	-6.3	26.3	x
CCOc1cc(/C=N/NC(=O)c2ccc(=O)n(C)c2)ccc1O	7.0	8.0	-2.4	0.9	5.2	x	x
Cc1conc1NC(c1cccs1)c1ccc2cccnc2c1O (centres undefined)	18.2	62.6*	x	x	-9.8	49.9*	31.8
COc1ccc(C)cc1Nc1c2c(nc3ccccc13)CCC2	34.3	59.2*	78.8	46.3	-45.0	59.0*	87.2*
Cn1c(O)c(N=NC(=S)Nc2ccccc2F)c2cc(S(=O)(=O)N3CCOCC3)ccc21	x	x	72.1	37.8	x	x	x
CN(C)S(=O)(=O)c1cccc(C(=O)Nc2ccc(C(=O)Nc3cccc(S(N)(=O)=O)c3)cc2)c1	-8.0	41.5	59.1	5.2	13.1	x	x
N#CC1(c2ccccc2)CCN(S(=O)(=O)c2ccc(OC(F)(F)F)cc2)CC1	-17.2	4.6	4.7	15.5	-28.2	x	x
O=C(CSc1nc2c([nH]c3ccccc32)c(=O)n1-c1ccccc1)N1CCOCC1	-29.4	-23.4	21.9	7.7	-24.4	x	x
CCc1cc(SC#N)cc(C)c1NC(=O)CCl	17.1	80.8*	7.7	5.0	4.1	41.0*	55.4*
Nc1nnnn1/N=C/c1cc(Cl)cc(Cl)c1OCc1ccc(Cl)cc1Cl	6.6	80.9*	-18.8	-6.2	-9.9	11.1	x
CCCC(=O)Nc1sc(C)c(C)c1C#N	1.4	-19.3	-2.0	20.3	9.8	x	x
N/C(=N\OC(=O)C(c1ccccc1)c1ccccc1)c1cccnc1	-5.6	51.5*	-4.5	-0.6	3.8	9.1	x
O=C1C2C3C=CC(CC3)C2C(=O)N1c1ccccc1[N+](=O)[O-] (centres undefined)	0.4	13.4	-20.4	-14.7	-3.0	x	x
O=C(Nc1nc2ccccc2n1CCN1CCOCC1)c1cn(-c2ccccc2)nc1-c1ccccc1	-33.9	50.9*	71.6	7.9	-60.5	22.4	x
Cn1cc(CNCc2cn[nH]c2-c2ccc(F)cc2)c(-c2ccc3c(c2)OCCO3)n1	9.3	12.7	-15.1	2.3	-10.1	x	x
C[C@@]12C(=O)Nc3cc(F)ccc3C(=O)N1[C@H]1c3cc(Br)ccc3OC[C@@H]1[C@@H]2c1ccccc1	7.2	55.5*	13.1	1.2	5.9	51.2*	36.4*
CC(=O)c1ccc(N2CCN(C(=O)c3cc(-c4cccnc4)nc4ccc(Br)cc34)CC2)cc1	-9.5	30.3	4.0	2.0	-9.8	x	x
Cc1ccc(C(=O)N2N=C(c3ccc(Br)cc3)CC2c2ccccc2O)cc1 (centres undefined)	-15.3	75.4*	-10.8	25.4	-12.1	2.4	x
SMILES	Jurkat NFkB inh	Mdm2-MdmX inh	Shn3 3UTR inh	Gli-Sufu antag	697 NFkB inh	Mdm2-MdmX conf	Full FLuc ctr
Cc1nc2ccccc2cc1OCc1ccccc1	18.6	8.5	61.9	26.1	-40.8	x	x
CNCCCC12CCC(c3ccccc31)c1ccccc12	16.7	59.3*!	14.2	8.0	7.1	32.8	x
COc1ccc(-c2cc(C)no2)cc1S(=O)(=O)Nc1ccccc1	30.7	55.0*	-13.4	17.6	-14.1	67.4*	63.2*
COc1ccc(-c2ccc3c(c2)S(=O)(=O)c2cccc(C(=O)NCCOc4ccccc4)c2C3=O)cc1OC	-0.1	75.9*	15.1	19.1	12.4	27.2	x
CC(=O)NC(c1ccc(F)c(F)c1)c1nc(-c2ccccc2)cs1 (centres undefined)	x	x	-4.1	x	x	x	x
CCc1ccc2c(CN3CCN(S(=O)(=O)c4cccs4)CC3)cc(=O)oc2c1	-2.7	12.6	-14.4	-6.7	15.7	x	x
Cc1ccccc1C(=O)Nc1c(C(=O)N(CCN(C)C)Cc2ccco2)oc2ccccc12	0.2	24.1	-11.3	8.6	10.8	x	x
O=C(Nc1ccncc1NC(=O)c1cccc([N+](=O)[O-])c1)c1cccc([N+](=O)[O-])c1	-4.7	87.4*	-1.5	4.4	2.0	55.5*	31.0
Cc1ccc(NC(=O)c2ccccc2OCc2ccc([N+](=O)[O-])cc2)nc1	-12.4	75.8*	-3.6	-8.3	-14.1	59.7*	92.2*
CCC(=O)NC1=C(NC(C)c2ccccc2)C(=O)c2ccccc2C1=O (centres undefined)	-12.2	7.8	9.9	3.2	12.8	x	x
Cc1cc(S(=O)(=O)NCCc2ccccc2)ccc1-n1cnnn1	3.4	2.6	11.8	19.6	-1.0	x	x
S=C1SCN(Cc2cccnc2)CN1Cc1cccnc1	15.1	78.6*	-5.0	28.0	-3.8	77.0*	55.6*
CCCN(c1ccc(OCC)cc1)c1ncnc2nc[nH]c12	7.8	45.6	14.3	-1.1	7.4	x	x
